Measured values from PubChem BioAssay.

What was measured:
[1] = tested on: Human papillomavirus type 1a protein E7 (residues 44-93); test: HPV1a E7 fragment binders on microarrays, primary screen, biochemical, small-molecule microarray, residues 44-93, 635 nm fluorescence (AID 1108); conditions: small-molecule microarray binding, fluorescence 635 nm; higher = more signal;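 note: E7 fragment applied at 1 µg/mL in TBST for 1 h at 4 C; score combines spot fluorescence with its signal to noise ratio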
[2] = modulators of HCV replicon luciferase signal, primary screen, HCV replication inhibitor project, Huh7 cells, luciferase reporter (AID 1109); conditions: 48 h, higher = more signal;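 note: huh7 hepatoma cells harbouring a luciferase neomycin HCV replicon reporter; luciferase luminescence as measure of HCV replicon replication; test concentration not given here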
[3] = biological target: Left-right determination factor 2 (Homo sapiens) (UniProt O00292); test: LEFTY2 binders on small-molecule microarrays, primary screen, biochemical, small-molecule microarray, 635 nm fluorescence scan (AID 1110); conditions: LEFTY2 binding, higher = more signal
[4] = biological target: Calmodulin-1 (Homo sapiens) (UniProt P0DP23); test: CALM1 binders on microarrays, EGTA buffer, profiling panel, biochemical, small-molecule microarray, Cy5-labelled CALM1 (AID 1111); conditions: Cy5-CALM1 binding fluorescence, higher = more signal;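 note: labelled calmodulin applied in Tris saline Tween buffer holding calcium plus EGTA and DTT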
[5] = biological target: Calmodulin-1 (Homo sapiens) (UniProt P0DP23); test: calcium-bound CALM1 binders on microarrays, profiling panel, artefact control for SMM control-protein annotation, biochemical, small-molecule microarray, Cy5-labelled CALM1, plus calcium (AID 1112); conditions: Cy5-CALM1 binding fluorescence, higher = more signal;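 note: score merges spot fluorescence with signal to noise from triplicate slides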
[6] = small-molecule microarray binders of probe aWnt5a, primary screen, biochemical, biotinylated probe, 635/667 nm fluorescence (AID 1113); conditions: higher = more signal;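 note: score merges 667 nm fluorescence intensity with signal-to-noise per printed feature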
[7] = small-molecule microarray binders of probe aShh, primary screen, biochemical, biotinylated probe, 635/667 nm fluorescence (AID 1114); conditions: higher = more signal;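 note: probe is biotin-labelled aShh protein from a stem cell growth factor screen; measures binding of labelled protein to compounds printed on the slide; score merges feature fluorescence at 667 nm with signal-to-noise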
[8] = small-molecule microarray binders of probe aNog, primary screen, biochemical, biotinylated probe, 635/667 nm fluorescence (AID 1115); conditions: higher = more signal;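 note: probe is biotinylated aNog protein used at 0.15 µg/mL for 1 h at 4 C; z-score combines 667 nm fluorescence of each spot with its signal to noise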
[9] = biological target: Torsin-1A-interacting protein 1 (Homo sapiens) (UniProt Q5JTV8); test: LAP1 binders from COS7 cell lysate, primary screen, small-molecule microarray, 635/667 nm fluorescence (AID 1116); conditions: COS7-hLAP1 lysate binding, 635 nm fluorescence, higher = more signal
[10] = biological target: Alpha-bungarotoxin (Bungarus multicinctus) (UniProt P60615); test: alpha-bungarotoxin binders on microarray, profiling panel, artefact control for SMM control protein annotation, biochemical, small-molecule microarray, Alexa647 label, 635/667 nm fluorescence (AID 1117); conditions: alpha-BTX-A647 binding fluorescence, higher = more signal
Alpha-bungarotoxin (Bungarus multicinctus), sequence (P60615 whole entry, looked up): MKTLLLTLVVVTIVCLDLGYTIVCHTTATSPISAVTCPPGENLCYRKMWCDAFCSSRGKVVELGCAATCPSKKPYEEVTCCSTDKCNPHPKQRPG

Torsin-1A-interacting protein 1 (Homo sapiens), sequence (Q5JTV8 whole entry, looked up): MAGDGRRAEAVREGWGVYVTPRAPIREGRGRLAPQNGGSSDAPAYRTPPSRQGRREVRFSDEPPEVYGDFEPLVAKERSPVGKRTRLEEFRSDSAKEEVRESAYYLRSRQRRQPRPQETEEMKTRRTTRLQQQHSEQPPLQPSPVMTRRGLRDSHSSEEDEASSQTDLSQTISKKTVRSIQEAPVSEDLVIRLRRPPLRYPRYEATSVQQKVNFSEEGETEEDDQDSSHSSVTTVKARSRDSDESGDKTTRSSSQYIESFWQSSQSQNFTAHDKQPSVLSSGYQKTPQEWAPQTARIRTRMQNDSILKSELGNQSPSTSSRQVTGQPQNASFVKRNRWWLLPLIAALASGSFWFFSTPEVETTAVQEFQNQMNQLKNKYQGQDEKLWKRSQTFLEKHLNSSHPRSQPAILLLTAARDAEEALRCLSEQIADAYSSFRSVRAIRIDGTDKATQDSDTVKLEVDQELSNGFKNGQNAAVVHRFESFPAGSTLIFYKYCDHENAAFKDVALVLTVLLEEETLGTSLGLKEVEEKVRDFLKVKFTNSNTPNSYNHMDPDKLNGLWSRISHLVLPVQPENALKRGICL
Left-right determination factor 2 (Homo sapiens), sequence (O00292 whole entry, looked up): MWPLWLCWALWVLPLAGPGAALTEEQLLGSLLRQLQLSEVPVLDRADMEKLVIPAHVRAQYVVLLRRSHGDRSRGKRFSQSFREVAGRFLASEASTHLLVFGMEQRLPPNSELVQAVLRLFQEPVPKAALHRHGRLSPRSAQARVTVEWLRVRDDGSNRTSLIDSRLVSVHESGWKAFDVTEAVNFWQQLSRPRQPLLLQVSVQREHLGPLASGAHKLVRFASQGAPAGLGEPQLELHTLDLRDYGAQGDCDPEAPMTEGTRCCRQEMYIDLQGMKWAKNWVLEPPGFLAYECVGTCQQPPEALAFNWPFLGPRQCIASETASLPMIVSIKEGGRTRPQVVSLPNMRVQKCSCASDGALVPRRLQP

SMILES | composite z-score [1] | z-score [2] | composite z-score [3] | composite z-score [4] | composite z-score [5] | composite z-score [6] | composite z-score [7] | composite z-score [8] | composite z-score [9] | composite z-score [10]
CO[C@@H]1COC(=O)CCC[C@@H](C)[C@H](OC)COC(=O)[C@H](Cc2ccccc2)NC(=O)CC=C[C@H]1C | -1.68 | -1.48 | 0.714 | -1.16 | -1.81 | -0.197 | 0.194 | 0.0596 | -0.405 | -0.0864
CCOC(=O)CCN1C(=O)[C@H]2[C@H]3[C@H](O)[C@H](O)CC(=NOCc4ccccc4)[C@@H]3CC[C@H]2C1=O | -0.482 | -1.08 | 0.591 | -0.138 | -0.848 | -0.0125 | -0.243 | 0.107 | -0.0594 | 0.419
CC(CCN1CCc2nc(-c3ccccc3)c(-c3ccccc3)cc2C1)=NO[C@H](C)c1cn([C@@H]2COC[C@H]2O)nn1 | 1.35 | -0.883 | 0.0738 | -0.307 | -0.46 | -0.0685 | -0.0553 | -0.025 | 0.438 | 0.872
O=C(NN=C1C[C@@H](O)[C@@H](O)[C@@H]2[C@@H]3C(=O)N(c4ccc(F)cc4F)C(=O)[C@@H]3CC[C@@H]12)OCc1ccccc1 | 0.782 | -0.769 | 0.312 | -0.0007 | -0.226 | 0.0354 | -0.0553 | -0.562 | 0.547 | 0.736
C[C@H]1CC[C@@H](C(=O)O)N[C@@H]1c1ccc(C#CCN(C)C)cc1 | -1.64 | 0.848 | 0.793 | -0.263 | -0.51 | -0.152 | 0.148 | -0.126 | 0.109 | 0.783
COCCCNC(=O)[C@@]1(CCS(=O)(=O)c2ccccc2)N=C(c2ccc(OCCCO)cc2)O[C@H]1c1ccccc1 | 0.432 | -1.2 | -0.133 | 0.361 | 0.4 | 0.525 | 0.179 | 2.11 | 2.95 | 2.44
CN(C)CCCNC(=O)[C@@H]1c2ccccc2C(=O)N(Cc2ccccc2)[C@H]1c1ccc(CO)cc1 | -0.176 | -1.24 | 0.186 | -0.177 | -0.981 | -0.0527 | -0.281 | 0.366 | -0.668 | -0.261
O=C1[C@H]2[C@H]3[C@H](O)[C@H](O)CC(=NOC[C@@H](O)COCc4ccco4)[C@H]3CC[C@H]2C(=O)N1C1CCCCC1 | -0.417 | -0.353 | 1.05 | -1.04 | -1.77 | -0.104 | -0.138 | -0.402 | -0.324 | -0.32
O=C1O[C@@H](c2ccccc2)[C@@H](c2ccccc2)N2[C@@H](c3ccc(O)cc3)[C@]3(C(=O)Nc4ccccc43)[C@@H](C(=O)O)[C@H]12 | 1.02 | -0.996 | -0.6 | 0.64 | 0.212 | -0.174 | -0.793 | 0.0156 | 0.98 | -0.0356
CC(C)=CCCC(C)=CCON=C1[C@H]2CCn3c(=O)n(C)c(=O)n3[C@H]2[C@H](O)[C@@H]2O[C@H]12 | 1.32 | -0.621 | 0.692 | -0.257 | -0.845 | 0.188 | 0.131 | -0.0146 | 1.2 | -0.0134
COc1ccc(OC[C@H]2Cc3c(-c4ccccc4)nc4c(c3CO2)CN(CCOc2ccccc2)CC4)cc1 | 1.22 | -1.77 | 0.722 | 0.59 | -0.243 | -0.0399 | 0.0815 | 0.0637 | 0.423 | 1.13
CCc1cc2c(nc1CC)CCN(CCC(C)=NOC[C@@H](O)COCc1ccco1)C2 | -1.51 | -1.59 | 1.48 | -0.729 | -1.77 | 0.0663 | 0.547 | -0.0965 | 1.11 | 0.64
Cc1cc(C)c(-c2cc([C@H](C)ON=C3[C@H]4CCn5c(=O)n(-c6ccccc6)c(=O)n5[C@H]4[C@H](O)[C@@H]4O[C@H]34)on2)c(C)c1 | 0.548 | -4.92 | 0.59 | 0.0681 | -0.386 | 0.0559 | 0.184 | -0.0554 | 0.441 | 0.322
CC(CCN1CCCCc2nc(C)c(C)cc21)=NOC(C)CN1CCCCc2nc(C)c(C)cc21 (stereo not given) | 1.41 | -2.95 | 1.45 | 0.447 | -0.788 | -0.096 | -0.0709 | -0.0762 | 0.201 | 1.23
C=CCNC(=O)[C@H]1[C@@H]2C(=O)O[C@@H](c3ccccc3)[C@@H](c3ccccc3)N2[C@@H](c2ccc(O)cc2)[C@]12C(=O)N(C(=O)OCCOC)c1ccc(C#CC3=CCCCC3)cc12 | 1.04 | -0.812 | 0.879 | 1.64 | 0.566 | 0.523 | 1.92 | 2.64 | 2.09 | 1.79
CC(C)CON=C1C[C@@H](O)[C@@H](O)[C@@H]2[C@@H]3C(=O)N([C@@H](C)c4ccccc4)C(=O)[C@@H]3CC[C@H]12 | 1.36 | 0.775 | 0.756 | 0.336 | -0.351 | -0.124 | -0.0011 | -0.0308 | 0.619 | 0.922
CCCNC(=O)OC[C@H]1O[C@H](CCON=C[C@@H](OC)[C@H](C)C=CCC(=O)OC)C=C[C@@H]1Oc1ccc(OC)cc1 | 0.0209 | -1.72 | 0.453 | -1.81 | -0.848 | -0.119 | -0.01 | -0.318 | 0.322 | 0.908
COC(=O)C1=C(C)N(Cc2ccccc2)[C@]23O[C@](C(=O)OC)(C(=O)N2[C@@H]1c1ccccc1)[C@H]1CCOC(=O)[C@H]13 | 0.0415 | 0.233 | 0.548 | -0.348 | -0.832 | -0.0482 | -0.0769 | 0.171 | 0.333 | 0.0003
CC(C)NC(=O)[C@@]1(c2ccc([N+](=O)[O-])cc2)CC(=O)N(CC23CC4CC(CC(C4)C2)C3)[C@@H]1c1ccc(CO)cc1I | 1.36 | -3.4 | 0.0161 | 0.613 | 0.273 | -0.0107 | 0.0796 | -0.41 | 0.981 | 0.442
COc1ccc(O[C@H]2C=C[C@@H](c3ccccc3)O[C@@H]2COC(=O)N2CCCCC2)cc1 | -0.57 | -1.34 | -0.0284 | -0.781 | -1.33 | -0.0512 | -0.0146 | -0.267 | 0.323 | -0.195
O=C1C[C@@H](O)[C@@H](O)[C@@H]2[C@@H]3C(=O)N(Cc4ccc5c(c4)OCO5)C(=O)[C@@H]3CC[C@@H]12 | -0.0301 | -0.644 | 0.796 | -0.504 | -0.56 | -0.0405 | 0.0278 | -0.239 | 0.441 | 0.0541
COCCOC(=O)N1C(=O)[C@@]2(c3cc(C#CCNC(N)=O)ccc31)[C@H](c1ccccc1OCCO)N1[C@H](c3ccccc3)[C@H](c3ccccc3)OC(=O)[C@H]1[C@@H]2C(=O)N1CCN(c2ncccn2)CC1 | 0.648 | -0.672 | 0.377 | 0.821 | 0.749 | 0.0326 | -0.108 | -0.105 | 1.01 | 2.14
CCc1cc2c(nc1CC)CCN(CCC(C)=NO[C@@H](C)c1cc(-c3c(C)cc(C)cc3C)no1)C2 | 0.0525 | -1.87 | -0.368 | 0.0642 | -0.363 | -0.195 | -0.0709 | 0.0014 | 0.0675 | 0.297
COC(=O)c1c(CC[C@@H](CO)NC(=O)N[C@H](Cc2ccccc2)Cn2cc(-c3ccccc3N)nn2)oc(C(C)=O)c1C(=O)OC | 0.734 | -1.35 | -0.104 | -0.0936 | -0.656 | -0.001 | 0.0326 | 1.12 | 1.54 | 0.57
NC(=O)NCC#Cc1ccc2c(c1)[C@]1(C(=O)N2)[C@H](c2ccc(O)cc2)N2[C@H](c3ccccc3)[C@H](c3ccccc3)OC(=O)[C@H]2[C@@H]1C(=O)N1CCCCCCC1 | 1.19 | -0.421 | 0.258 | 0.822 | 0.675 | 0.338 | 0.462 | -0.623 | 2.42 | 1.34
